Bioassay records (PubChem)
The entries come from a sample that favours hits as a whole.
mcGAS MS inh: mouse cGAS inhibition by mass spec; Q8C6L5; recombinant mouse cGAS, cGAMP by RapidFire MS; inhibition, % at 12.5 µM; 130,000 compounds, 0.18% hits; AID 1259397;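 active = inhibition of cGAS enzyme activity at or above 60%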;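 note: enzyme stimulated by 45 bp dsDNA with ATP and GTP substrates; cGAMP share of summed cGAMP plus half ATP and half GTP signals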
Target sequence (Q8C6L5 whole entry, looked up): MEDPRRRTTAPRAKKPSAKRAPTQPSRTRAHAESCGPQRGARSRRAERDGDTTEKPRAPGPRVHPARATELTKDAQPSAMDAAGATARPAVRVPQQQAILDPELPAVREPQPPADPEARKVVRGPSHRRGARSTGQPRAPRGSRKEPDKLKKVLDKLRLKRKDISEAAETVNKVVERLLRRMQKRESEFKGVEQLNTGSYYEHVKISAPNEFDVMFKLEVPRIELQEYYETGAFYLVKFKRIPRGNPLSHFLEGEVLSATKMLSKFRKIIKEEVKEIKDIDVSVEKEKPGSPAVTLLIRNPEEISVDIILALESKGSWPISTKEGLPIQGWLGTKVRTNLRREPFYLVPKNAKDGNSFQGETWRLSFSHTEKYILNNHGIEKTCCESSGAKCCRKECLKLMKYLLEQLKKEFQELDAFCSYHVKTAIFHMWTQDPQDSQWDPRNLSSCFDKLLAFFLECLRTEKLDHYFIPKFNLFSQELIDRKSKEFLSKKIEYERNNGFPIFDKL
* marks the source's active call; other numbers are inactive results; ! = a repeat was not active.

SMILES	mcGAS MS inh
CC(OC(=O)Cn1c(=O)oc2ccccc21)C(=O)N1CCNC1=O (stereo not drawn)	-8
S=c1nc(-c2ccccc2)[nH]n1CN1CCc2ccccc2C1	77*
Brc1ccc(-c2noc(-c3ccco3)n2)cc1	10
Cc1nn2c(C(F)(F)F)cc(-c3ccc(Cl)cc3)nc2c1C(=O)Nc1ccc(F)cc1F	-9
Cc1cccc(C)c1NC(=O)c1ccccc1NC(=O)C(C)n1ccnc1C (stereo not drawn)	-9
O=c1c(O)cccc2cc(O)c(O)c(O)c12	65*
CCOC(=O)NNC(=O)c1cc(C)oc1C	-12
COc1cc(C)c(S(=O)(=O)Nc2c(F)cccc2F)cc1OC	87*
O=C(CSc1nnc(-c2ccccc2)n1-c1ccccc1)N/N=C\c1ccccn1	-10
O=C1NC2(CCOc3ccccc32)C(=O)N1Cc1coc(-c2cccs2)n1 (stereo not drawn)	95*
CNN=Cc1ccc(C#N)cc1	-9
CN1CCC2(CCCN(C(=O)c3nnc4n3CCCCC4)CC2)CC1	-9
O=c1c2ccccc2nc2c3ccccc3c(NCc3ccccn3)nn12	3
Cc1nc2c(cc(OS(=O)(=O)c3cccs3)c3ccsc32)s1	62*
O=C(NC1CCCN(Cc2ccccc2)C1)C1=Cc2ccccc2OC1 (stereo not drawn)	-10
OCc1cn(-c2ccccc2Cl)nn1	94*
Cc1ccc(C)c(C(=O)Cn2cc(Br)ccc2=O)c1	3
CCCn1ncc(C(=O)N2CCc3nnc(C4CCCO4)n3CC2)c1C (stereo not drawn)	10
CC1C(=O)N(C)CCN1C(=O)c1ccccc1-c1ccccc1 (stereo not drawn)	-16
NC(=S)N=Nc1ccc(NN=C(N)N)cc1	79*
S=c1n(CN2CCCC2)nc(C2COc3ccccc3O2)n1-c1ccccc1 (stereo not drawn)	-2
Cc1ncsc1CCN(C)C(=O)[C@@H]1C[C@H](NC(=O)N(C)C)CN1C	-16
CC[C@H]1CN(C(=O)CCc2ccc(S(=O)(=O)NC)cc2)CC[C@@]1(C)O	-16
O=C1N=c2ccccc2=C1c1sc(=S)n(-c2ccc(O)cc2)c1O	2
N#Cc1cccc(S(=O)(=O)Nc2c(F)cccc2N2CCCC2)c1	-1
SMILES	mcGAS MS inh
COc1ccccc1-c1ccc(C(=O)N2CCN(C)C(C)C2)cc1 (stereo not drawn)	-8
COc1coc(C(=O)Nc2nc3ccccc3s2)cc1=O	15
S=C(NCc1ccco1)NC1CCSc2ccccc21 (stereo not drawn)	0
Cc1ccn2c(=O)c(NC(=O)COc3ccccc3)c(C)nc2c1	23
CC(C)CSc1n[nH]c(=S)s1	20
O=C(Cc1ccc(-c2ccccc2)cc1)Nc1cccc2c1OCCO2	-17
N#Cc1cc(I)c(O)c([N+](=O)[O-])c1	95*
CC1CCCN(C(=O)c2ccc(Br)o2)C1 (stereo not drawn)	54
Cc1cc2nc(-c3ccccc3)c(=O)n(C)c2cc1C	2
Cc1cc(C)c(C(=O)O)c(=O)[nH]1	-4
CCC(C)Nc1nc2cc(C)nn2c2ccccc12 (stereo not drawn)	-3
CCN1CC(C(=O)Nc2ccccc2C(C)C)CC1=O (stereo not drawn)	3
COCCN(C)c1ncnc(N2CCN(C)CC2)c1N	-5
CCCCCCc1nc(C(N)=O)c2[nH]c(=O)n(-c3ccc4c(c3)OCO4)c2n1	-6
O=C1C=CC2C3C(=O)N(c4ccccc4)C(=O)C3C1N2c1ccccc1 (stereo not drawn)	92*
c1ccc2c(c1)ncn1nc(CN3CCCCC3)nc21	-5
CC(C)n1cc(Nc2ccccc2S(=O)(=O)C(F)(F)F)cn1	-11
Cc1ccc(C#N)cc1NC(=O)N(C)Cc1cnn(C)c1	-1
C=CCN=Cc1c(C(F)(F)F)[nH]n(-c2nc3ccccc3s2)c1=O	-15
O=C1Oc2ccccc2C2c3sc(=O)[nH]c3SCC12 (stereo not drawn)	91*
COc1ccnc(Cn2nc(C3CCNCC3)n(-c3ccccc3)c2=O)c1	5
CCn1c(C2CCCNC2)nn(Cc2cc(=O)n3cc(C)sc3n2)c1=O (stereo not drawn)	-6
O=c1c(O)c(-c2ccccc2)[nH]c2ccccc12	-10
O=C1CCc2ccc(OC(F)(F)F)cc21	-7
Cc1ccc(S(=O)(=O)NCC(=O)OCC(=O)N2CCCc3ccccc32)cc1C	2
SMILES	mcGAS MS inh
COc1ccc(Br)cc1/C=C/C(=O)N1CCC(c2ccccc2)CC1	1
O=C(CCNC(=O)c1cccs1)NCc1ccccc1CN1CCCC1	5
Cc1nc(-c2ccc(-c3cccs3)s2)n(CC(=O)N(C)Cc2ccco2)c1C	-9
COc1ccc(OC)c(CNCc2c(C)nc3ccccn23)c1	-3
Brc1ccc(C2CC(c3ccc4c(c3)OCO4)=Nc3nnnn32)cc1 (stereo not drawn)	-7
CCOc1cc(-c2[nH]c(=S)[nH]c(=O)c2C#N)ccc1O	99*
O=C1C(=Cc2ccc(-c3ccc(Cl)cc3)o2)SC(=S)N1CCN1CCOCC1	-4
O=C1CNc2c(c(=O)oc3ccccc23)N1	96*
Cc1ccc2[nH]cc(-c3ncccc3NC(=O)C(C)C)c2c1	-34
CN(Cc1ccc(F)cc1)C(=O)NC1CCN(c2ccccc2)C1=O (stereo not drawn)	-4
N#Cc1nncn1Cc1csc(-c2cccs2)n1	3
O=C(CN1Cc2ccc(Nc3cccc(F)c3)nc2C1=O)NCCCO	6
COc1cccc2c1C(=O)c1c(O)c3c(c(O)c1C2=O)C[C@@](O)(C(=O)CO)C[C@@H]3O[C@H]1C[C@H](N)[C@H](O)[C@H](C)O1	96*
CC(=NCCc1ccccc1)c1c(C(F)(F)F)[nH]n(-c2nc3ccccc3s2)c1=O	6
COc1ccccc1Cn1ccc2c(cnc3nc(-c4ccncc4)nn32)c1=O	-11
COc1cccc2cc(-c3nc4ccccc4[nH]3)c(=Nc3ccc(C)cc3)oc12	-27
CCN(CC)CCCC(C)NCc1ccccc1OC (stereo not drawn)	-1
Cc1cc(O)c(C=O)c(O)c1C(=O)O	82*
CCCCN1Cc2cccc(NC(=O)Cc3csc(CC)n3)c2C1	0
C/C(=N\N1CCN(C)CC1)c1c(C(F)(F)F)[nH]n(-c2nc3ccccc3s2)c1=O	-2
CC(=O)Oc1ccccc1CN1C(=O)C(C)(C)ON=C1c1ccc(C(F)(F)F)cc1	-13
O=C1NC2(CCOc3ccccc32)C(=O)N1CCN1C(=O)c2ccccc2C1=O (stereo not drawn)	-10
N#CC1CCN(C(=O)NCC(c2cccs2)c2c[nH]c3ccccc23)CC1 (stereo not drawn)	3
CCCCn1c(N)cc(=O)[nH]c1=O	-4
Cc1noc(C)c1C(=O)Nc1cccc(OCC2CCCO2)c1 (stereo not drawn)	-5
N#Cc1ccc(Oc2ncccc2[N+](=O)[O-])c(Cl)c1	-7
